Results taken from PubChem BioAssay AID1159580 (chemical genetic matrix, 2015).
Where “and” joins values, the source holds several entries; their conditions need not be identical. Equal values may be shown once. Out of some 5,500 compounds screened, about 2,000 (36%) were called active. Inconclusive results (about 18%) are left out. Rule as the data show it: active = normalized growth mostly below about 0.91 (no sharp cut-off); inconclusive = no clear call, values can overlap the other calls; inactive = mostly above about 0.92. The list shows a part of the results.

Test: chemical genetic growth profiling, strain panel (AID 1159580);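 also: tested at 20 µM; growth read once vehicle control cultures reached saturation at 30 °C; 1 = growth at the plate median or of vehicle wells; lower values mean less growth of the strain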
Details: S. cerevisiae deletion strains, growth OD

Measured: normalized growth

Clc1ccc(C(c2ccccc2Cl)C(Cl)Cl)cc1 (centres undefined)
active: locus YCL061C, strain MRC1, hits give low values 0.907 | locus YER002W, strain NOP16, hits give low values 1.12 [resistant] | locus YJL129C, strain trk1, hits give low values 0.828 | locus YJL166W, strain qcr8, hits give low values 0.825
inactive: locus YAL013W, strain DEP1, hits give low values 0.997 | locus YAL021C, strain ccr4, hits give low values 1.07 | locus YAL026C, strain drs2, hits give low values 0.943 | locus YAL030W, strain snc1, hits give low values 0.94 | locus YAL040C, strain CLN3, hits give low values 1 | locus YBL061C, strain skt5, hits give low values 0.948 | locus YBR009C, strain hhf1, hits give low values 0.928 | locus YBR021W, strain FUR4, hits give low values 0.949 | locus YBR023C, strain chs3, hits give low values 0.973 | locus YBR171W, strain sec66, hits give low values 0.941 | locus YBR229C, strain ROT2, hits give low values 0.998 | locus YBR231C, strain swc5, hits give low values 0.964 | locus YBR279W, strain paf1, hits give low values 0.987 | locus YCL011C, strain gbp2, hits give low values 0.918 | locus YCL016C, strain dcc1, hits give low values 0.97 | locus YCL029C, strain bik1, hits give low values 0.986 | locus YCL061C, strain MRC1 (second series), hits give low values 1.01 | locus YCL069W, strain vba3, hits give low values 0.982 | locus YCR088W, strain abp1, hits give low values 0.988 | locus YDL005C, strain med2, hits give low values 0.967 | locus YDL035C, strain GPR1, hits give low values 1 | locus YDL040C, strain nat1, hits give low values 0.989 | locus YDL074C, strain BRE1, hits give low values 0.956 | locus YDL101C, strain DUN1, hits give low values 1 | locus YDL134C, strain PPH21, hits give low values 0.993 | locus YDL185W, strain tfp1, hits give low values 0.984 | locus YDL192W, strain arf1, hits give low values 0.989 | locus YDR001C, strain nth1, hits give low values 0.981 | locus YDR069C, strain doa4, hits give low values 0.915 | locus YDR101C, strain arx1, hits give low values 0.987 | locus YDR137W, strain rgp1, hits give low values 0.932 | locus YDR150W, strain NUM1, hits give low values 1.02 | locus YDR159W, strain sac3, hits give low values 1 | locus YDR162C, strain NBP2, hits give low values 1.02 | locus YDR195W, strain ref2 1.06 | locus YDR297W, strain sur2, hits give low values 0.956 | locus YDR318W, strain mcm21, hits give low values 0.985 | locus YDR334W, strain swr1, hits give low values 0.962 | locus YDR335W, strain msn5, hits give low values 0.967 | locus YDR363W, strain ESC2, hits give low values 1.01 | locus YDR388W, hits give low values 0.991 | locus YDR392W, strain spt3, hits give low values 0.869 | locus YDR502C, strain sam2, hits give low values 0.984 | locus YEL003W, strain gim4, hits give low values 0.969 | locus YEL037C, strain rad23, hits give low values 0.983 | locus YEL061C, strain CIN8 (second series), hits give low values 0.984 | locus YEL061C, strain CIN8, hits give low values 1 | locus YER015W, strain faa2, hits give low values 0.978 | locus YER016W, strain bim1, hits give low values 1.02 | locus YER110C, hits give low values 0.986 | locus YER111C, strain swi4, hits give low values 0.986 | locus YER155C, strain BEM2 (second series), hits give low values 0.96 | locus YER155C, strain BEM2, hits give low values 0.994 | locus YER167W, strain BCK2, hits give low values 1 | locus YFR010W, strain ubp6, hits give low values 0.942 | locus YGL078C, strain dbp3, hits give low values 0.99 | locus YGL086W, strain mad1, hits give low values 0.981 | locus YGL167C, strain pmr1, hits give low values 0.972 | locus YGL173C, strain kem1, hits give low values 0.936 | locus YGL227W, strain vid30, hits give low values 0.987 | locus YGL240W, strain doc1, hits give low values 0.925 | locus YGL248W, strain PDE1, hits give low values 0.993 | locus YGL253W, strain hxk2, hits give low values 0.977 | locus YGR078C, strain PAC10, hits give low values 0.987 and 0.999 | locus YGR135W, strain pre9, hits give low values 0.968 | locus YGR229C, strain SMI1, hits give low values 0.978 and 1.01 | locus YGR252W, strain gcn5, hits give low values 0.874 | locus YHR013C, strain ard1, hits give low values 1.11 | locus YHR027C, strain rpn1, hits give low values 0.982 | locus YHR030C, strain SLT2, hits give low values 0.985 and 0.893 | locus YHR079C, strain IRE1 (second series), hits give low values 0.983 | locus YHR079C, strain IRE1, hits give low values 0.947 | locus YHR094C, strain hxt1, hits give low values 0.992 | locus YHR129C, strain ARP1, hits give low values 1 | locus YHR142W, strain chs7, hits give low values 0.919 | locus YHR200W, strain rpn10, hits give low values 0.98 | locus YIL066C, strain RNR3, hits give low values 0.963 | locus YIL073C, strain SPO22, hits give low values 0.952 | locus YIL125W, strain kgd1, hits give low values 0.998 | locus YIR030C, strain dcg1, hits give low values 0.99 | locus YJL092W, strain hpr5, hits give low values 0.961 | locus YJL095W, strain BCK1 (second series), hits give low values 0.973 | locus YJL095W, strain BCK1, hits give low values 1 and 0.933 | locus YJL115W, strain asf1, hits give low values 0.976 | locus YJL134W, strain LCB3, hits give low values 1 | locus YJL154C, strain vps35, hits give low values 0.978 | locus YJL164C, strain tpk1, hits give low values 0.95 | locus YJL168C, strain set2, hits give low values 0.988 | locus YJL187C, strain SWE1 (second series), hits give low values 0.997 | locus YJR043C, strain POL32, hits give low values 1
